Laboratory results as given in the supplement of paper PMC9446081.
± gives the standard deviation of the averaged measurements.

Assays:
Assay in all cases: relative enzymatic activity vs untreated control (fraction); higher = less inhibition
Details in all cases: 100 µM; incubation time: 2 h at 37 C
DNA gyrase = tested on: DNA gyrase
Experimental: (§1)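 In vitro enzymatic inhibition assays (ProFoldin kits) for 12 purified essential E. coli enzymes or complexes, each treated with 218 active antibacterial compounds at 100 µM for 2 h at 37°C. Read-outs were fluorescence or absorbance (phosphate detection, dye binding), converted to activity via standard curves and expressed relative to untreated DMSO controls.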

DNA helicase = DNA helicase (UniProt P0ACB1)
DNA helicase, sequence (P0ACB1 whole entry): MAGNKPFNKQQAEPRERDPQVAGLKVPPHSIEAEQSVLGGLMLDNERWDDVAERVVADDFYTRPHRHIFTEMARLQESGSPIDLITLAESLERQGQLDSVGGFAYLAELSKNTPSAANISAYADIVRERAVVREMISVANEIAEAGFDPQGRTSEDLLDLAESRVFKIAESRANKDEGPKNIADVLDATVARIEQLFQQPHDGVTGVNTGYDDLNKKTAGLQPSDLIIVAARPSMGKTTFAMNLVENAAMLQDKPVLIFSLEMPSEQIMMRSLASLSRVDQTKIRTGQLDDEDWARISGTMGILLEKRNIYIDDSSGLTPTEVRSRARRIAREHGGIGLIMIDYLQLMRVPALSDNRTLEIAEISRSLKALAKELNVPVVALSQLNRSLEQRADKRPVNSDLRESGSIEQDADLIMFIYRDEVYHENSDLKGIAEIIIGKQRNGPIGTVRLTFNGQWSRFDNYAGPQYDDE
Experimental: as §1

DNA ligase = DNA ligase (UniProt B1XA82)
DNA ligase, sequence (B1XA82 whole entry): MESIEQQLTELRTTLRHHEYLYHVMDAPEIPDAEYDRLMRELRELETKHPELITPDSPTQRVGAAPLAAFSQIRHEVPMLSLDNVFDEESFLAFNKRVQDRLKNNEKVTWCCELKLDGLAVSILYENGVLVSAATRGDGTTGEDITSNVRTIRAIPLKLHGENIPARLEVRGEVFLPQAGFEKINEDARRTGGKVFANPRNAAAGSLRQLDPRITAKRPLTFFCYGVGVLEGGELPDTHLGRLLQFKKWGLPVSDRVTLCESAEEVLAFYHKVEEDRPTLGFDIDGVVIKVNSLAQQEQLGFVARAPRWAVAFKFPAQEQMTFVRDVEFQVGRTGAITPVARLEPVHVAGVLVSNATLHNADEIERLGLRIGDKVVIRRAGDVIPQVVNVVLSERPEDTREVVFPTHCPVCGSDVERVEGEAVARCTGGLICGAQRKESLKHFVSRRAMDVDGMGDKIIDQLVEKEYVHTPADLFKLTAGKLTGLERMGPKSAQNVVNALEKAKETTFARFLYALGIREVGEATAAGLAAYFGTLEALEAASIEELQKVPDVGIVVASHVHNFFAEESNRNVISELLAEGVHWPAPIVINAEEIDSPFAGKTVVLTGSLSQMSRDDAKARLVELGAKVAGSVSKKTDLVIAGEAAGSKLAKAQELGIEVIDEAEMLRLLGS
Experimental: as §1

DNA polymerase = DNA polymerase (UniProt P10443)
DNA polymerase, sequence (P10443 whole entry): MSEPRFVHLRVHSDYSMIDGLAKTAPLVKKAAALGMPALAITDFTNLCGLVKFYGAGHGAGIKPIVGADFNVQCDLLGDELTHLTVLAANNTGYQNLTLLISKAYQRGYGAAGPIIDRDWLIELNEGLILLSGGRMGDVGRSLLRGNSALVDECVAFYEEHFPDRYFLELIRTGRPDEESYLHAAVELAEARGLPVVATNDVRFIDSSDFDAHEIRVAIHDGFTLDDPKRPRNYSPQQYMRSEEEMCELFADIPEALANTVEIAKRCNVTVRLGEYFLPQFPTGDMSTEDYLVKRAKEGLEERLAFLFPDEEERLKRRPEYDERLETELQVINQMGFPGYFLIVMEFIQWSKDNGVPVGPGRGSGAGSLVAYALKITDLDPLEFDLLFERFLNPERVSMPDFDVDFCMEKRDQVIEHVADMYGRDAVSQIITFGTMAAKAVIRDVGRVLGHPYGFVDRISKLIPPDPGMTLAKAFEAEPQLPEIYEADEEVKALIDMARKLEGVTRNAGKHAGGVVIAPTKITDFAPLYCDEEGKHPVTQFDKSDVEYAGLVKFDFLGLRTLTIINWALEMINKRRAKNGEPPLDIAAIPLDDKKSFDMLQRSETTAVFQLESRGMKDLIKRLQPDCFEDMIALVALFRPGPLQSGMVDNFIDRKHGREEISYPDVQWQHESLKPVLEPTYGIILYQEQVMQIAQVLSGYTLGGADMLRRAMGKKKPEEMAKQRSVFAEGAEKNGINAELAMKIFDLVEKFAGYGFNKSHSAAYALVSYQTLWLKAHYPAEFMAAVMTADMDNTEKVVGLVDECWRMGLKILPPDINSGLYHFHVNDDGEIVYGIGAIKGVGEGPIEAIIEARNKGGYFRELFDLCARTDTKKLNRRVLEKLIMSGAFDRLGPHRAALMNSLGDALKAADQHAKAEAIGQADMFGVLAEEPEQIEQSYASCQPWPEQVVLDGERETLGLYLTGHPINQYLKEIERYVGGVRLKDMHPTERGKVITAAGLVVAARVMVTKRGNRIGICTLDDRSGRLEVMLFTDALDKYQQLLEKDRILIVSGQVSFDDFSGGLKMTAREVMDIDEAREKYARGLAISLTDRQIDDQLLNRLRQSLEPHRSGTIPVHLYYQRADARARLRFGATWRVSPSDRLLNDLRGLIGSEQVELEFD
Experimental: as §1

DNA primase = DNA primase (UniProt P0ABS7)
DNA primase, sequence (P0ABS7 whole entry): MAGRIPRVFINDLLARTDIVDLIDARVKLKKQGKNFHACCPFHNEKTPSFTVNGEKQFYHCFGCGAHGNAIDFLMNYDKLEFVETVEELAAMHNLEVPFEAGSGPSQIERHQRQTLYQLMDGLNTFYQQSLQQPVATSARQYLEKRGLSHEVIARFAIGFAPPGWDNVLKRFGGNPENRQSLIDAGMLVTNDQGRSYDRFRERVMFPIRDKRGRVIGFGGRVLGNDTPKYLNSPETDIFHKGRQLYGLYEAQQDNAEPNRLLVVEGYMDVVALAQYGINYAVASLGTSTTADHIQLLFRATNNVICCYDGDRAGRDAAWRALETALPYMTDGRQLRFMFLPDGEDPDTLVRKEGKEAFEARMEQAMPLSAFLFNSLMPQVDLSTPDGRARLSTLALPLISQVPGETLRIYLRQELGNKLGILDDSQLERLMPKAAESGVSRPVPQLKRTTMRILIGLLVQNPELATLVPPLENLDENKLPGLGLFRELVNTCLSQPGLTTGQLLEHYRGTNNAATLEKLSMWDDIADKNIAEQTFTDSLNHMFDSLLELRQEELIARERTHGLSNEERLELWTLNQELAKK
Experimental: as §1

GlmU = GlmU (UniProt A7ZTU1)
GlmU, sequence (A7ZTU1 whole entry, looked up): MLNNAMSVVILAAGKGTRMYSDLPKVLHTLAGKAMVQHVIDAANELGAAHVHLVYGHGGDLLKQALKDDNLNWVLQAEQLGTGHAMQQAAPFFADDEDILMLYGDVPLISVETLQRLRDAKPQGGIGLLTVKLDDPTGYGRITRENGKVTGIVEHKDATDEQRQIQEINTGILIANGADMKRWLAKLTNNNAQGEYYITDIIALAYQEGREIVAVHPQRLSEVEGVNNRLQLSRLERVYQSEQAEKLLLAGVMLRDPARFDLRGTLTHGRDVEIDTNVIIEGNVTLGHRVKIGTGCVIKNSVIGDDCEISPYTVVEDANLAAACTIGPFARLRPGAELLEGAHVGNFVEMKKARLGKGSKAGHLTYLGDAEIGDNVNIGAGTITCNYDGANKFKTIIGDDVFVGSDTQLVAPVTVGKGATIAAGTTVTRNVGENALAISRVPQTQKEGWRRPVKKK
Experimental: as §1

Guanlyate kinase = Guanlyate kinase (UniProt Q0TBG1)
Guanlyate kinase, sequence (Q0TBG1 whole entry): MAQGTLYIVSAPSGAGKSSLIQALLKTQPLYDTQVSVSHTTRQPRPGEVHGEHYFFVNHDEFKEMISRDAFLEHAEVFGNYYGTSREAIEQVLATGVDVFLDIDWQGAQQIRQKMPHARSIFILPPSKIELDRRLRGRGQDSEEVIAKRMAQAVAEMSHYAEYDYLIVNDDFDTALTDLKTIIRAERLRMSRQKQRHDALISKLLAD
Experimental: as §1

MurA = MurA (UniProt Q3YX52)
MurA, sequence (Q3YX52 whole entry): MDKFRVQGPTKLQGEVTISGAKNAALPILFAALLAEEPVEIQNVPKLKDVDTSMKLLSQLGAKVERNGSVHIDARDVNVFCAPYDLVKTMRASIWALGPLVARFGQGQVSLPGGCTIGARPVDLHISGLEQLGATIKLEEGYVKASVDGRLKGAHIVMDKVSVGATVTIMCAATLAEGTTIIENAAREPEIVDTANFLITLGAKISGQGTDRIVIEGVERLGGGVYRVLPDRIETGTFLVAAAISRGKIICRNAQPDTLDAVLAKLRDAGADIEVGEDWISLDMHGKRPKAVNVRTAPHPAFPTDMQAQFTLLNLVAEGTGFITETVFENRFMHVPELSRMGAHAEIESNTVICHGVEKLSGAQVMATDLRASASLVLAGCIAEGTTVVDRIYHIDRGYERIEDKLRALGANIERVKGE
Experimental: as §1

MurD = target: T1, MurD (UniProt P14900)
T1 sequence (whole entry): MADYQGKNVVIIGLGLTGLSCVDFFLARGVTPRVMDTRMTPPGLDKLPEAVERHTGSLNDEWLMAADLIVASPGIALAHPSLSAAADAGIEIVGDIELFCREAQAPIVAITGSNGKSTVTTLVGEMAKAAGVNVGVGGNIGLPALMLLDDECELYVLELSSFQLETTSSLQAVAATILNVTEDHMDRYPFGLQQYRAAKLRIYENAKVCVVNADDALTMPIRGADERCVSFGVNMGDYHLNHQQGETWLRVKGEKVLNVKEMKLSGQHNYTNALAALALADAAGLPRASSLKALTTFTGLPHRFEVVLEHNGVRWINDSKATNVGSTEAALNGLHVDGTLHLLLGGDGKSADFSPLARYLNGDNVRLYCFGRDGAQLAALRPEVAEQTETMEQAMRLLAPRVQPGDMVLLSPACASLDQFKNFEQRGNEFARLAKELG
Experimental: as §1

MurF = target: T2, MurF (UniProt P11880)
T2 sequence (whole entry): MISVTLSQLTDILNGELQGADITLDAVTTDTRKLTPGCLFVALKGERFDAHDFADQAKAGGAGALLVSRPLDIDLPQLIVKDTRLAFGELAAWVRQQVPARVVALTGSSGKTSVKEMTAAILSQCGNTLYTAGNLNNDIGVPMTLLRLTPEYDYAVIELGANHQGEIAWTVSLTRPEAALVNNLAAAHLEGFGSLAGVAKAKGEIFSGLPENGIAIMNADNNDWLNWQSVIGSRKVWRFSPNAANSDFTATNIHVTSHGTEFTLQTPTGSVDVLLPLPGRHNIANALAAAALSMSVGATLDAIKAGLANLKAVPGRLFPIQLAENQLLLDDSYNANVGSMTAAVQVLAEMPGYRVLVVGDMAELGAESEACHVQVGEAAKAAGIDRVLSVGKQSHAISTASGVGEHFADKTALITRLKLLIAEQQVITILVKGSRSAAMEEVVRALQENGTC
Experimental: as §1

RNA polymerase = tested on: RNA polymerase
Experimental: as §1

SMILES	relative enzymatic activity (DNA gyrase)	relative enzymatic activity (DNA helicase)	relative enzymatic activity (DNA ligase)	relative enzymatic activity (DNA polymerase)	relative enzymatic activity (DNA primase)	relative enzymatic activity (GlmU)	relative enzymatic activity (Guanlyate kinase)	relative enzymatic activity (MurA)	relative enzymatic activity (MurD)	relative enzymatic activity (MurF)	relative enzymatic activity (RNA polymerase)
NCC1OC(OC2C(N)CC(N)C(OC3OC(CO)C(O)C(N)C3O)C2O)C(N)CC1O (stereo not drawn)	1.2 ± 0.12	0.45 ± 0.37	1.02 ± 0.084	1.33 ± 0.47	0.71 ± 0.18	0.979 ± 0.048	1 ± 0.013	0.82 ± 0.12	0.611 ± 0.4	0.932 ± 0.15	0.809 ± 0.04
CC1COc2c(N3CCN(C)CC3)c(F)cc3c(=O)c(C(=O)O)cn1c23 (stereo not drawn)	0.0425 ± 0.06	0.698 ± 0.077	1.39 ± 0.046	1.3 ± 0.35	0.722 ± 0.2	1.1 ± 0.2	0.937 ± 0.12	0.757 ± 0.05	0.584 ± 0.4	0.976 ± 0.2	1.16 ± 0.38
CN(C)c1ccc(O)c2c1C[C@H]1C[C@H]3[C@H](N(C)C)C(=O)C(C(N)=O)=C(O)[C@@]3(O)C(=O)[C@H]1C2=O	0.655 ± 0.27	0.659 ± 0.38	0.8389 ± 0.0033	0.961 ± 0.2	0.669 ± 0.027	0.995 ± 0.035	0.701 ± 0.069	0.0752 ± 0.015	0.623 ± 0.42	0.96 ± 0.18	0.304 ± 0.052
CCCCCCCCCCCCCCCC[N+](C)(C)Cc1ccccc1.[Cl-]	0.3954 ± 0.003	0.0157 ± 0.00047	0.183 ± 0.12	0.0334 ± 0.0085	0.27 ± 0.0085	0.115 ± 0.0013	0.0243 ± 0.0088	0.032 ± 0.0013	0.0872 ± 0.0094	0.156 ± 0.061	0.133 ± 0.018
NCCC(O)C(=O)NC1CC(N)C(OC2OC(CN)C(O)C(O)C2O)C(O)C1OC1OC(CO)C(O)C(N)C1O.O (stereo not drawn)	0.693 ± 0.16	0.562 ± 0.14	0.998 ± 0.06	0.875 ± 0.12	0.824 ± 0.023	0.994 ± 0.011	0.647 ± 0.01	0.963 ± 0.055	0.564 ± 0.37	0.962 ± 0.21	0.434 ± 0.49
CC(N)O.Cc1cc(CC(C)CC(C)(C)C)n(O)c(=O)c1 (stereo not drawn)	0.964 ± 0.11	0.621 ± 0.26	1.17 ± 0.13	1.16 ± 0.23	0.719 ± 0.22	1.095 ± 0.0024	0.963 ± 0.12	0.844 ± 0.05	0.636 ± 0.43	0.592 ± 0.82	0.884 ± 0.076
CCN1CCN(C(=O)NC(C(=O)NC2C(=O)N3C(C(=O)O)=C(CSc4nnnn4C)CSC23)c2ccc(O)cc2)C(=O)C1=O (stereo not drawn)	0.414 ± 0.27	0.636 ± 0.11	1.35 ± 0.11	1.23 ± 0.34	0.673 ± 0.16	1.09 ± 0.17	0.828 ± 0.076	0.0994 ± 0.0088	0.546 ± 0.35	0.965 ± 0.23	0.96 ± 0.2
CCC(C)C1NC(=O)C(CCNCS(=O)(=O)[O-])NC(=O)C(NC(=O)C(CCNCS(=O)(=O)[O-])NC(=O)C(NC(=O)C(CCNCS(=O)(=O)[O-])NC(=O)CCCCC(C)C)C(C)O)CCNC(=O)C(C(C)O)NC(=O)C(CCNCS(=O)(=O)[O-])NC(=O)C(CCNCS(=O)(=O)[O-])NC(=O)C(C(C)CC)NC1=O.[Na+].[Na+].[Na+].[Na+].[Na+] (stereo not drawn)	1.1 ± 0.088	0.615 ± 0.27	1.08 ± 0.17	1.32 ± 0.34	0.766 ± 0.23	0.983 ± 0.022	1 ± 0.023	0.564 ± 0.14	0.591 ± 0.39	1.03 ± 0.3	0.919 ± 0.029
CCC=C(C(=O)NC1C(=O)N2C(C(=O)OCOC(=O)C(C)(C)C)=C(COC(N)=O)CSC12)c1csc(N)n1.Cl (stereo not drawn)	0.924 ± 0.071	0.354 ± 0.016	0.883 ± 0.11	1.17 ± 0.27	0.907 ± 0.088	0.939 ± 0.024	1.02 ± 0.098	0.293 ± 0.18	0.576 ± 0.37	0.941 ± 0.21	0.977 ± 0.094
CC1C(NC(=O)C(=NOC(C)(C)C(=O)O)c2csc(N)n2)C(=O)N1S(=O)(=O)O (stereo not drawn)	0.879 ± 0.42	0.582 ± 0.14	1.36 ± 0.2	0.711 ± 0.38	0.832 ± 0.01	0.903 ± 0.016	0.908 ± 0.068	0.798 ± 0.071	0.589 ± 0.39	0.948 ± 0.24	0.844 ± 0.071
CN(C)[C@@H]1C(=O)[C@@H](C(N)=O)C(=O)[C@@]2(O)C(=O)[C@H]3C(=O)c4c(O)ccc(Cl)c4[C@@H](O)[C@H]3C[C@@H]12	1.05 ± 0.19	0.508 ± 0.1	0.858 ± 0.066	1.17 ± 0.28	0.754 ± 0.018	1.02 ± 0.063	0.831 ± 0.16	0.336 ± 0.14	0.621 ± 0.42	0.975 ± 0.23	0.749 ± 0.19
COC1=C(N)C(=O)c2nc(-c3nc(C(=O)O)c(C)c(-c4ccc(OC)c(OC)c4O)c3N)ccc2C1=O	0.611 ± 0.34	0.19 ± 0.014	0.732 ± 0.11	1.03 ± 0.48	0.602 ± 0.05	0.789 ± 0.23	0.6758 ± 0.0058	0.072 ± 0.019	0.596 ± 0.39	1 ± 0.23	0.291 ± 0.026
CN(C)c1ccc(O)c2c1C[C@H]1C[C@H]3[C@H](N(C)C)C(=O)[C@@H](C(N)=O)C(=O)[C@@]3(O)C(=O)[C@H]1C2=O	0.636 ± 0.27	0.47 ± 0.11	0.8372 ± 0.0039	0.973 ± 0.03	0.776 ± 0.056	1.03 ± 0.019	0.692 ± 0.016	0.306 ± 0.14	0.607 ± 0.43	0.981 ± 0.18	0.686 ± 0.011
COC1(NC(=O)C2SC(=C(C(N)=O)C(=O)O)S2)C(=O)N2C(C(=O)O)=C(CSc3nnnn3C)CSC21 (stereo not drawn)	0.705 ± 0.46	0.463 ± 0.027	1.47 ± 0.23	1.18 ± 0.25	0.683 ± 0.18	0.99 ± 0.066	0.994 ± 0.02	0.0627 ± 0.021	0.618 ± 0.43	0.974 ± 0.2	0.871 ± 0.07
CN(C)[C@@H]1C(=O)[C@@H](C(N)=O)C(=O)[C@@]2(O)C(=O)[C@@H]3C(=O)c4c(O)c(NC(=O)CN5CCCC5)cc(F)c4C[C@H]3C[C@@H]12	0.0486 ± 0.069	0.103 ± 0.0053	0.94816 ± 9.1e-05	1.06 ± 0.31	0.456 ± 0.15	0.9445 ± 0.0056	0.347 ± 0.035	0.63 ± 0.26	0.632 ± 0.45	0.943 ± 0.19	0.118 ± 0.028
CO/N=C(\C(=O)N[C@@H]1C(=O)N2C(C(=O)O)=C(CSc3nnnn3C)CS[C@H]12)c1csc(N)n1	1.08 ± 0.03	0.544 ± 0.23	0.749 ± 0.049	1.15 ± 0.25	0.827 ± 0.017	1.09 ± 0.046	0.883 ± 0.091	0.157 ± 0.032	0.611 ± 0.42	1.16 ± 0.11	0.8391 ± 0.00096
Cn1nnnc1SCC1=C(C(=O)[O-])N2C(=O)C(NC(=O)C(O)c3ccccc3)C2SC1.[Na+] (stereo not drawn)	0.841 ± 0.26	0.638 ± 0.12	1.42 ± 0.27	1.19 ± 0.25	0.689 ± 0.18	1.16 ± 0.18	0.942 ± 0.17	0.0762 ± 0.016	0.636 ± 0.44	0.988 ± 0.21	1.16 ± 0.45
CO/N=C1\CN(c2nc3c(cc2F)c(=O)c(C(=O)O)cn3C2CC2)C[C@@H]1CN	0.0916 ± 0.13	0.4747 ± 0.0033	0.891 ± 0.14	0.53 ± 0.72	0.751 ± 0.05	0.979 ± 0.019	0.738 ± 0.26	0.631 ± 0.21	0.572 ± 0.38	0.964 ± 0.17	0.807 ± 0.074
